D3 antag: antagonists of human D3 dopamine receptor; D3R cells, DiscoveRx beta-arrestin luminescence, antagonist mode; active compounds read low; actives 2.5% (n = 360,000); max response, negative = inhibition, %; AID 652054; in the data active means max response below about -50%; inconclusive means no clear call, values can overlap the other calls; further: on the % scale 0 is the no-effect control and ±100 the full control effect
Target sequence (P35462 whole entry, looked up): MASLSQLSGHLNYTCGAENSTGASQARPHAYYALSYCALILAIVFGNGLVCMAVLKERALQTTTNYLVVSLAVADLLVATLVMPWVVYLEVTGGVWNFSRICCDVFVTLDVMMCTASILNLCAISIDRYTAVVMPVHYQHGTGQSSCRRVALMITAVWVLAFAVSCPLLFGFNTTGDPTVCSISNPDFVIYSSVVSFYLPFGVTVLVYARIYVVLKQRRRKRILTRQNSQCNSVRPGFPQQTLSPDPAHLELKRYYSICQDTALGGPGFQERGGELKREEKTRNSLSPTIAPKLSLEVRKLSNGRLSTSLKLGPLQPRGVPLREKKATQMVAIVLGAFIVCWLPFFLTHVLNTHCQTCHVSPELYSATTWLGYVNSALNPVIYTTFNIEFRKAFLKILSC
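Cells plated overnight at 1500 cells/well, then exposed to library compounds with dopamine controls for 90 minutes at 37 degrees C. DiscoveRx reagent added for 30–60 minutes at room temperature; luminescence read, quantitative HTS format.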
TGFb inhibitor: blocks TGF-b signaling; HepG2 CAGA-GFP TGF-b/SMAD3 reporter, GFP fluorescence, 18 h; TGF-beta stimulated, 500 pg/mL final; Potency, µM (doses to about 46.1 µM), without a hit: top-dose activity, negative = inhibition, most hits filed as inhibitors; actives 1.2% (n = 410,000); AID 588855; further: potency means the concentration at half of the fitted maximal effect; on the % scale 0 is the no-effect control and ±100 the full control effect; nearly all actives have a fitted effect of over 65% in size
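TGF-beta reporter screen: HEPG2 CAGA-GFP, 1% FBS, 500 pg/mL TGF-beta final, 18 h; per-cell GFP summed per well; curves fitted and categorized by class.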
S2 tox: cell viability loss in ATXN counter-screen; Potency, µM (top dose mostly 56.7 µM), most hits filed as cytotoxic; S2 cells (HEK-293 line with an ATXN2-luciferase reporter) viability, CellTiter-Fluor protease fluorescence, 24 h; actives 0.49% (n = 400,000); further: potency means the concentration at half of the fitted maximal effect; nearly all actives have a fitted effect of over 40% in size
HepG2 viability: counter-screen for TGF-b inhibitors: cytotoxicity in HepG2 cells. Potency, µM (top dose mostly 46.1 µM), inactives show at the highest dose activity change, negative = cytotoxicity, usual class: cytotoxic. HepG2 CAGA-GFP viability, ATP luminescence, 18 h. actives 0.76% (n = 410,000); further: potency means the concentration at half of the fitted maximal effect
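CellTiter-Glo luminescence gave cytotoxicity after 18 hours at 37 degrees C. The cells were HepG2 CAGA-GFP in 1% FBS DMEM, stimulated with 500 pg/mL TGF-beta after compound addition. %Activity was normalised to no-cell wells (complete cell-killing) and DMSO (no toxicity), and curves were fitted and classified.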
DRD3 agonist: activates the human D3 dopamine receptor; D3R DiscoveRx beta-arrestin cells, luminescence, 90 min; max activation, %; P35462; actives 0.58% (n = 410,000); in the data active means max activation above about 30%; further: 0% is about no effect
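Cells at 1500/well, incubated overnight, then treated with pinned compounds (dopamine as control) for 90 min at 37 degrees C. DiscoveRx reagent added for 30 - 60 minutes at room temperature; luminescence read.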
ATXN2 expr inh: inhibitors of ATXN2 expression | HEK-293 ATXN2-luciferase reporter, luminescence, 24 h | Potency, µM (highest dose often 57 µM), for inactives: at the top dose activity change, negative = inhibition, usual class: inhibitors | actives 0.72% (n = 360,000) | AID 1745845; further: potency means the concentration at half of the fitted maximal effect; on the % scale 0 is the no-effect control and ±100 the full control effect; nearly all actives have a fitted effect of over 55% in size
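ATXN2-luciferase reporter cells (luciferase flanked by upstream and downstream ATXN2 gene portions) were treated 24 h at 37 °C with compounds at up to 57 uM. SteadyGlo luminescence gave expression; GF-AFC fluorescence gave viability.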
The depositor's hits bear a star; i = inactive; ? = inconclusive; · = no result shown. Sampled rows, rich in hits. Any-hit rate of the full collection: about 4.8%. Unless noted, the call rests on the fitted dose curve; in most records, active means well fitted curve in the direction sought with a large enough effect; inconclusive means small, poorly fitted or top-dose-only effect, or another doubt; inactive means no such curve, though single readings can be large; an effect the other way counts as inactive or inconclusive.

SMILES | D3 antag | TGFb inhibitor | S2 tox | HepG2 viability | DRD3 agonist | ATXN2 expr inh
COCCN1C(=O)N[C@@H](c2cccc(C(F)(F)F)c2)[C@H](C(C)=O)[C@H]1C | 1 | ? | i | 18µM* | 3 | 7%
Cc1cnc(-n2ncc(C(=O)NCCN3CCOCC3)c2C2CC2)nc1-c1cccs1 | · | · | i | · | · | ·
CCC(C)NC(=O)Cn1ncc2c(C)n(Cc3ccc(F)cc3)c(C)c2c1=O (configuration not stated) | · | 0% | · | -7% | 7 | ·
CN1CCC(N(C)C(=O)c2cc(-c3ccccc3Cl)nc3ccccc23)CC1 | -60* | -1% | i | -24% | -11 | -24%
COc1ccc(OCC(=O)NNC(=S)NC(=O)C2CC2)cc1 | 7 | 1% | i | 4% | 31* | -14%
CCC(c1nc2ccccc2[nH]1)n1c(-c2ccnc(Cl)c2)nc2ccccc21 (configuration not stated) | -75* | · | · | · | -11 | ·
COc1ccc(C(CNC(=O)c2ccc(Cl)c(S(=O)(=O)N3CCCC3)c2)N2CCCC2)cc1 (configuration not stated) | -77* | -22% | i | -28% | -18 | -18%
CCN(CC)S(=O)(=O)c1cc(NC(=O)C(C)N2CCN(c3ccccn3)CC2)ccc1C (configuration not stated) | 23 | -16% | i | -18% | 3 | -18%
O=C(CCN1Cc2ccccc2OC(c2ccccc2F)C1)N1CCC(N2CCCC(O)C2)CC1 (configuration not stated) | · | · | i | · | · | ·
COc1ccc(S(=O)(=O)NCC2CCCN(Cc3ccccc3Cl)C2)cc1 (configuration not stated) | -52* | -3% | i | -8% | -15 | -19%
CC(C)c1c(C(=O)NCc2cccnc2)cnn1-c1nccc(-c2cccs2)n1 | · | · | i | · | · | ·
CCOC(=O)C1CCCN(CCCc2ccccc2)C1 (configuration not stated) | -65* | 0% | i | 4% | -16 | 11%
COc1ccc(C(=O)OCC(=O)N2CCN(C(=O)c3ccco3)CC2)c(OC)c1OC | 12 | 1% | i | -4% | 7 | ·
CNC[C@H](Cc1ccccc1)NC[C@@H](Cc1cccc2ccccc12)NCCc1ccc(C)cc1 | 28 | ? | ? | 18µM* | -7 | ?
O=c1nc(N/N=C/c2ccccn2)cn[nH]1 | -4 | 6% | i | -13% | 8 | 6.3µM*
CCOC(=O)c1cccc(NC(=O)NC(C)c2c(-n3cccc3)sc3c2CCN(C)C3)c1 (configuration not stated) | · | ? | · | -49% | -18 | ·
O=C(NCc1ccc2c(c1)OCO2)c1ccc(CN2CCc3ccccc3C2)cc1 | ? | -10% | i | -1% | -14 | -5%
Cc1oc2cc3oc(=O)c(CCC(=O)NCCN4CCOCC4)c(C)c3cc2c1C | 9 | -20% | i | -25% | 41* | 28%
COc1cc(/C=N/n2c(=S)[nH]nc(C)c2=O)cc([N+](=O)[O-])c1O | -15 | 3% | i | -10% | -12 | 17%
Clc1cccc(CNc2ncnc3nc[nH]c23)c1 | · | -1% | · | -7% | · | ·
COc1ccc(CNCc2c(C(=O)O)c(C)n(Cc3ccccc3C)c2C)cc1OC | · | 4% | ? | -1% | 9 | -18%
C(=N\Nc1nc(-c2ccccn2)nc2ccccc12)/c1ccccc1 | · | 1.8µM* | · | -35% | · | ·
OCCNCC(O)Cn1ccc2ccccc21 (configuration not stated) | -52* | 0% | i | 1% | -1 | 15%
COc1ccc(CNC(=O)C[C@H]2C(=O)N(Cc3ccc(OC)cc3)C[C@@H]2Cc2ccccc2)cc1 | ? | ? | ? | -17% | -12 | ?
CC1C(=O)C(C)C(c2ccc(Br)cc2)NC1c1ccc(Br)cc1 (configuration not stated) | -25 | -21% | ? | -2% | -2 | ·

From PubChem
